CYP2C19 inh – blockers of cytochrome P450 2C19 activity – biochemical, luminescence, ADME assay, primary screen; inhibition, % at 5 µM; CYP2C19 Supersomes, luciferin-H EGE luminescence, 30 min; actives 21% (n = 96,000);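 active means CYP2C19 inhibition above a set limit at 5 µM in the primary screen, cut at about 50% in these data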
CYP2C9 act – human CYP2C9 activators, primary screen, biochemical, luminescence; Cytochrome P450 2C9 (Homo sapiens), P11712; recombinant CYP2C9, luciferin-H conversion; hits give high values; factor 1 = untreated enzyme, 0 = blocked; activation factor at 5 µM; actives 1.4% (n = 96,000); AID 1024, 2008;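 active means activation factor of 2 or more for CYP2C9 at a 5 µM dose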
Target sequence (P11712 whole entry, looked up): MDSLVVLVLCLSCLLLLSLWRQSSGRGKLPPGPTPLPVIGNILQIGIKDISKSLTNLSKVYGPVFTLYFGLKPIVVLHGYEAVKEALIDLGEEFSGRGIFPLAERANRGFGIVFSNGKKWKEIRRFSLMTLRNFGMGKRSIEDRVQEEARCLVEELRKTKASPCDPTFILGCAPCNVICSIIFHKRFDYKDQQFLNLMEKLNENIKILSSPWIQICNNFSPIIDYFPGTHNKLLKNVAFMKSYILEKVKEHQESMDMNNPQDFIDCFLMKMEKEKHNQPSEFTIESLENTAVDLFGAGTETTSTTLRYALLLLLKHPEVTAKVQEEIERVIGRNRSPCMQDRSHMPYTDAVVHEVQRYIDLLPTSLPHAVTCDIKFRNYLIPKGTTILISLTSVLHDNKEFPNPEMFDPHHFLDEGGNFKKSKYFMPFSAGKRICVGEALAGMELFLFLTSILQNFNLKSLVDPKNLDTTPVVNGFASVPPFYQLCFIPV
Mac1 fbg enh – enhancers of CD11b/CD18 adhesion to fibrinogen, primary screen, K562 cells, luminescence; Integrin beta-2 (Homo sapiens) + Integrin alpha-M (Homo sapiens), P05107+P11215; ATPlite luminescence; activation, % at 10 µM; actives 0.07% (n = 93,000);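 active means 10 µM primary screen giving 50% or more activity, confirmed by 40% or more on retest at that dose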
CYP2C19 activ – human CYP2C19 activators, primary screen, biochemical, luminescence; Cytochrome P450 2C19 (Homo sapiens), P33261; recombinant CYP2C19, luciferin-H EGE luminescence; hits give high values; 0 = fully inhibited enzyme, 1 = untreated enzyme; activation factor at 5 µM; 96,000 tested, under 10 active; AID 1025, 2008;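 active means activation factor of at least 2 at 5 µM in the primary screen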
CD11b adhes inh – inhibitors of CD11b/CD18 adhesion to fibrinogen, primary screen, K562 cells, luminescence | Integrin beta-2 (Homo sapiens) + Integrin alpha-M (Homo sapiens), P05107+P11215 | ATPlite luminescence; Mn2+ added to activate the integrin | inhibition, % at 10 µM | actives 0.54% (n = 93,000);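 active means primary inhibition of 50% or more at 10 µM, then 40% or more on retest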
CYP2C9 inhib – blockers of cytochrome P450 2C9 activity – biochemical, luminescence, ADME assay, primary screen; CYP2C9 Supersomes, luciferin-H conversion; actives 20% (n = 96,000); inhibition, % at 5 µM;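 active means blocking of liver enzyme CYP2C9 beyond about 50% at 5 µM, limit read from the data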
A number is an active result; - = inactive; . = no result shown. Most compounds without a hit are left out; they make up all but 28% or so of the library.

SMILES	CYP2C19 inh	CYP2C9 act	Mac1 fbg enh	CYP2C19 activ	CD11b adhes inh	CYP2C9 inhib
C=CCn1c(SCC(=O)Nc2sccc2C#N)nc2sc(C)c(C)c2c1=O	-	-	-	-	-	-
CCc1nc(SCC(=O)N2CCCc3ccccc32)c2oc3ccccc3c2n1	-	-	-	-	-	74
CCOC(=O)Nc1ccc2c(c1)N(C(=O)CCN(C)C)c1ccccc1S2	-	-	.	-	.	-
O=C1NCCCC2c3c(cc(Br)c(O)c3Br)OC12N1CCCCC1 (stereo not drawn)	97	-	-	-	-	-
O=C(Cn1cnc2ccccc21)NC(c1ccccc1)c1ccccc1	-	-	.	-	.	-
O=C(OCn1nnc2ccccc2c1=O)c1ccc2ncsc2c1	53	-	-	-	-	57
CCc1c(O)nc(SCC(=O)Nc2ccccc2OC)[nH]c1=O	-	-	-	-	-	-
CCCN1CCN(CCCNC(=O)CCNC(=O)Cn2ccc3ccccc3c2=O)CC1	-	-	-	-	-	-
CCCCCNc1nc2ccccc2nc1NS(=O)(=O)c1cccs1	-	-	-	-	-	68
COC(=O)Cc1c(O)ccn(Cc2cccc3ccccc23)c1=O	63.6	-	.	-	.	-
O=C(Cc1ccc(-c2ccccc2)cc1)NCCN1CCOCC1	72	-	-	-	-	-
CCCCCC(=O)OC(CN1CCCCC1)CN1CCCC1=O (stereo not drawn)	-	-	-	-	-	-
Cc1cc(C)c(C#N)c(SCC(=O)Nc2ccccc2C(N)=O)n1	-	-	.	-	.	-
COc1ccc(-c2coc3cc4oc(=O)cc(-c5ccccc5)c4cc23)cc1F	.	.	-	.	-	.
COC(=O)NCc1ccc(Cl)c(Cl)c1	64	-	-	-	-	-
O=C(NC1CCCC1)C1CCCN1C(=O)Nc1ccc(Cl)cc1 (stereo not drawn)	-	-	-	-	-	-
CCOC(=O)N1CCN(C(=O)CSc2nc3c(cnn3-c3ccc(Cl)cc3)c(=O)[nH]2)CC1	-	-	-	-	-	67.5
Cc1ccc2[nH]c(=O)c(CN(Cc3ccccc3Cl)C(=O)N3CCOCC3)cc2c1	82	-	-	-	-	72
COc1cccc(C2CC(c3ccc(C)cc3)n3ncnc3N2)c1 (stereo not drawn)	96.7	-	-	-	-	63.2
Cc1ccc(F)cc1NC(=O)C1CCCN(c2ncccn2)C1 (stereo not drawn)	94	-	-	-	-	94
Cc1[nH]c2ccccc2c1CCO	-	-	-	-	-	-
O=C(COC(=O)c1ccc(Cl)s1)c1cc2ccccc2o1	70	-	-	-	-	-
CCOC(=O)C1CCCN(c2cc(=O)n(Cc3ccc(F)cc3)c(=O)[nH]2)C1 (stereo not drawn)	-	-	-	-	-	-
CC1CC(C)CN(c2cc(=O)n(Cc3ccc(F)cc3)c(=O)[nH]2)C1 (stereo not drawn)	-	-	-	-	-	-
CC(Sc1nnc(-c2ccc(O)cc2)o1)C(=O)Nc1cccc2ccccc12 (stereo not drawn)	72	-	-	-	-	-
SMILES	CYP2C19 inh	CYP2C9 act	Mac1 fbg enh	CYP2C19 activ	CD11b adhes inh	CYP2C9 inhib
S=c1sc(SCCOc2ccccc2)nn1-c1ccccc1	.	.	-	.	-	.
Brc1cccc(-c2nnc(SCc3ccon3)n2-c2ccccc2)c1	50	-	-	-	-	-
Cc1[nH]c2ccccc2c1/C=C(\C#N)S(=O)(=O)c1ccccc1	-	-	-	-	-	67
O=C1c2oc3ccc(F)cc3c(=O)c2C(c2ccccc2)N1CC1CCCO1 (stereo not drawn)	-	-	-	-	-	62.5
CCn1nc(C(=O)N[C@@H](CCSC)c2nc3ccccc3[nH]2)c2ccccc2c1=O	64	-	-	-	-	96
CC1CCN(C(=O)C2Cc3ccccc3CN2S(=O)(=O)c2ccc(F)cc2)CC1 (stereo not drawn)	-	-	-	-	-	-
COC(=O)c1sc(S(=O)(=O)N2CCCCC2)c(C(=O)OC)c1C	62.4	-	-	-	-	-
Cn1c(C(=O)NCc2ccccc2)cc2oc3ccccc3c21	52	-	-	-	-	91
COc1nc(Nc2ccc(C(C)=O)cc2)nc(OC)n1	50.6	-	-	-	-	50.6
O=C(CN1CCSC1=NCc1ccccc1)c1ccc(Cl)cc1	.	.	-	.	-	.
CCOc1ccc(-c2nnn(CC(=O)Nc3cc(OC)cc(OC)c3)n2)cc1OCC	-	-	-	-	-	-
CCn1c(COc2cccc3ccccc23)nnc1SCC(N)=O	-	-	-	-	-	-
CC(CC(=O)N1CCc2ccccc21)c1ccccc1 (stereo not drawn)	94	-	-	-	-	-
COc1ccc(S(=O)(=O)N2CCN(C(=O)NC3CCCCC3)CC2)cc1OC	-	-	-	-	-	-
NS(=O)(=O)c1ccc(NC(=O)c2ccccc2Cl)cc1	-	-	-	-	-	-
Cc1cc(/C=N/NC(=O)c2ccc(CN3CCOCC3)cc2)c(C)n1-c1ccccc1	-	-	-	-	-	-
O=c1oc2cc(O)ccc2c2c1CCCC2	-	2.6	-	-	-	-
CCOC(=O)C1CCN(C(=O)COc2cc(C)c(Br)cc2C)CC1	91.4	-	-	-	-	-
CC(C)NC(=O)CCS(=O)(=O)c1ccc(Br)s1	-	-	-	-	-	-
CCOC(=O)c1ccc2c(c1)nc(SCC(=O)c1ccco1)n2CC	-	-	-	-	-	69
Cc1ccccc1-c1ccc(Nc2ccc(N3CCOCC3)cc2)nn1	-	-	-	-	-	58.2
C#CCSc1nc(-c2ccccc2)cc(C(F)(F)F)c1C#N	-	-	-	-	-	-
CCC(C)NS(=O)(=O)c1ccc(S(=O)(=O)N(CC(=O)Nc2ccccc2)CC2CCCO2)cc1 (stereo not drawn)	-	-	-	-	-	92
O=C(Nc1ccccc1Cl)c1ccccc1Cl	-	-	-	-	-	-
N#Cc1ccccc1OCCN1C(=O)c2ccccc2C1=O	82	-	-	-	-	60
c1ccc(-c2csc(Nc3nc(N4CCOCC4)nc(N4CCOCC4)n3)n2)cc1	-	-	.	-	.	-
CCOc1ccccc1-n1c(SCC(N)=O)nnc1-c1ccccc1	-	-	-	-	-	-
Cc1cc(NC(=O)c2cnn3c(C(F)F)cc(-c4ccccc4)nc23)no1	-	-	-	-	-	-
